Results with a measured potency or affinity are listed apart. Active and inactive are the calls of the source. How the calls were made is not given here.

The assay is described as follows: HeLa cell cytotoxicity, dose response, cytotoxicity control, 48 h, plate reader, cherry-picks (AID 504942). The note with it: series mostly up to 38 µM.
As for `Nc1ccc(OCc2ccccc2)cc1[N+](=O)[O-]`, the outcome was inactive. Consider `CCNC(=O)COc1ccc2ccccc2c1`, for which the call was inactive.

In the case of `Cn1cccc1C(C#N)c1cccc(F)c1C#N` (centres undefined), the compound was classed as inactive. To `N#Cc1cc([N+](=O)[O-])ccc1N1CCCC1` belongs “inactive”; to `O=C(NC1CCCC1)c1cc(Cl)ccc1[N+](=O)[O-]`, “inactive”. For `CCOC(=O)/C=C(\C)Sc1cc(=O)oc2ccccc12` the value was “inactive”. For `C=CCOC(=O)c1ccc(-n2cnc(C)n2)nc1` the value was “inactive”. As for `CC(C)CCNC(=O)c1cccc(Cl)c1`, the outcome was inactive. With `COC(=O)c1ccc(NC(=S)N2CCCC2)cc1`, the result was inactive.

With `N#CC(c1ccc(Cl)nn1)c1ccccc1Cl` (centres undefined), the call was inactive.

On to `Cc1cc(S(=O)(=O)NCC2CC2)c(Cl)cc1Cl`, for which the compound was classed as inactive. On to `CCOC(=O)CC(C#N)c1cn(C)c2ccccc12` (centres undefined), for which the compound was called inactive. As for `O=C1C=C(c2cccc(Cl)c2)C[C@@H](c2ccc(F)cc2)C1`, the result was inactive. For `Clc1ccc2scc(CN3CCCC3)c2c1` the value was “inactive”. To `O=C(NC1CCCCCCC1)c1cccc(Cl)c1` belongs “inactive”.

`O=C(NC1CCSC1)c1cccc(Cl)c1` (centres undefined): the compound was classed as inactive. On to `CCCCCC1CC(COc2ccccc2)OC1=O` (centres undefined), for which the call was inactive.

Take `O=C(NC1CCS(=O)(=O)C1)c1cccc(Br)c1` (centres undefined): the outcome was inactive.

Take `Cc1ccc2nc(-c3ccc4c(c3)OCCO4)cn2c1`: the compound was classed as inactive. For `O=CNC1(c2ccccc2)CCCCC1` the value was “inactive”; for `O=[N+]([O-])c1ccc(N2CCCC2)nc1`, “inactive”. With `CSC1=N/C(=C\C=C\c2cccs2)C(=O)S1`, the compound was called inactive. For `N#CC(c1ccc(Cl)nn1)c1ccc(Cl)cc1Cl` (centres undefined) the value was “inactive”; for `C#CCSc1ncc(-c2ccccc2)cn1`, “inactive”; for `CCOC(=O)CCCn1ncn2c(cc3occc32)c1=O`, “inactive”.

For the compound `OC(c1cccc(Cl)c1)c1nccc2ccccc12` (centres undefined), the compound was classed as inactive. To `Cc1ccc(S(=O)c2ccc(C)cc2)cc1` belongs “inactive”; to `O=[N+]([O-])c1ccc(N2CCCCC2)cc1`, “inactive”; to `CCOC1=CC(=O)OC(c2ccccc2)C1` (centres undefined), “inactive”.

The record behind these values is PubChem BioAssay AID504942 (Broad Institute, 2011).
